Assay results from PubChem BioAssay (EPA / NIEHS).
The source made the active and inactive calls. Rule for the calls: active = hit-call score of the fitted dose curve at least 0.9, where 1 is the maximum; inactive = score below 0.9.

How the values were obtained:
Details in all cases: mRNA level, 48 h; actives raise or lower the signal
[1] = read-out: Tumor necrosis factor receptor superfamily member 6 (Homo sapiens) (UniProt P25445); assay: LTEA_HepaRG_FAS: Life Technologies and Expression Analysis (LTEA) Assay for Fas cell surface death receptor (FAS) using HepaRG (AID 2283447)
Outline: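 FAS transcript level was measured by TaqMan qRT-PCR against three housekeeping genes after 48 h chemical exposure. Cells were HepaRG, 0.5% DMSO vehicle, with a top concentration of 100 uM and half-log dilutions over eight points, in duplicate.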

[2] = read-out: Fatty acid synthase (Homo sapiens) (UniProt P49327); assay: LTEA_HepaRG_FASN: Life Technologies and Expression Analysis (LTEA) Assay for Fatty Acid Synthase (FASN) using HepaRG (AID 2283448)
Outline: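 Differentiated human HepaRG cells were exposed for 48 h in serum-free induction medium to eight half-log concentrations up to 100 uM in 0.5% DMSO, in duplicate. FASN mRNA was quantified by TaqMan qRT-PCR, normalized to ACTB/GAPDH/POLR2A, and fitted bidirectionally against DMSO.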

[3] = read-out: Cyclin D2 (CCND2), CCND2 (gene 894); assay: LTEA_HepaRG_CCND2: Life Technologies and Expression Analysis (LTEA) Assay for Cyclin D2 (CCND2) using HepaRG (AID 2283449)
Outline: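 Read-out is CCND2 mRNA level measured by qRT-PCR in human HepaRG liver cells and normalised to three housekeeping genes. Chemicals were applied for 48 h at up to 100 uM, with gain or loss fitted relative to 0.5% DMSO.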

[4] = read-out: Cyclin Dependent Kinase Inhibitor 1A (CDKN1A), CDKN1A (gene 1026); assay: LTEA_HepaRG_CDKN1A: Life Technologies and Expression Analysis (LTEA) Assay for Cyclin Dependent Kinase Inhibitor 1A (CDKN1A) using HepaRG (AID 2283450)
Outline: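 Differentiated HepaRG cells in serum-free induction medium, exposed 48 h in duplicate to eight half-log concentrations up to 100 uM in 0.5% DMSO. mRNA measured by TaqMan qRT-PCR, normalized to ACTB, GAPDH, POLR2A; bidirectional fit versus DMSO.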

[5] = read-out: Cyclin D1 (CCND1), CCND1 (gene 595); assay: LTEA_HepaRG_CCND1: Life Technologies and Expression Analysis (LTEA) Assay for Cyclin D1 (CCND1) using HepaRG (AID 2283451)
Outline: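 Differentiated HepaRG cells exposed 48 h in serum-free induction medium to eight half-log concentrations from 100 uM top, 0.5% DMSO, duplicates. CCND1 mRNA measured by Fluidigm TaqMan qRT-PCR, normalised to ACTB, GAPDH, POLR2A; bidirectional fit.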

[6] = read-out: catalase (CAT), CAT (gene 847); assay: LTEA_HepaRG_CAT: Life Technologies and Expression Analysis (LTEA) Assay for catalase (CAT) using HepaRG (AID 2283452)
Outline: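 Expression of CAT was quantified by TaqMan qRT-PCR with ACTB/GAPDH/POLR2A normalization after 48 h chemical exposure of HepaRG. Eight-point half-log series, top 100 uM, in 0.5% DMSO; gain or loss fitted against vehicle.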

[7] = read-out: flavin-containing dimethylaniline monooxygenases 3 (FMO3), FMO3 (gene 2328); assay: LTEA_HepaRG_FMO3: Life Technologies and Expression Analysis (LTEA) Assay for flavin-containing dimethylaniline monooxygenases 3 (FMO3) using HepaRG (AID 2283453)
Outline: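 HepaRG, 48 h exposure, 8-pt half-log series from 100 uM, 0.5% DMSO vehicle, duplicates; FMO3 transcript by Fluidigm TaqMan qRT-PCR, housekeeping-normalized; gain/loss fit vs DMSO.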

[8] = read-out: Cytochrome P450 (CYP1A1), CYP1A1 (gene 1543); assay: LTEA_HepaRG_CYP1A1: Life Technologies and Expression Analysis (LTEA) Assay for Cytochrome P450 (CYP1A1) using HepaRG (AID 2283454)
Outline: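 Differentiated human HepaRG cells, after 48 h plating, exposed in duplicate for 48 h in serum-free induction medium to 8 half-log concentrations up to 100 uM in 0.5% DMSO. CYP1A1 mRNA by qRT-PCR, normalized to ACTB/GAPDH/POLR2A; bidirectional fit versus DMSO.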

[9] = read-out: CFLAR gene, CFLAR (gene 8837); assay: LTEA_HepaRG_CFLAR: Life Technologies and Expression Analysis (LTEA) Assay for CFLAR gene using HepaRG (AID 2283455)
Outline: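 HepaRG, 48 h exposure, 8-pt conc-response (100 uM top, half-log), 0.5% DMSO vehicle, duplicates. CFLAR expression by qRT-PCR; ACTB/GAPDH/POLR2A normalization; gain or loss fit vs DMSO baseline.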

[10] = read-out: Forkhead box O1 (FOXO1), FOXO1 (gene 2308); assay: LTEA_HepaRG_FOXO1: Life Technologies and Expression Analysis (LTEA) Assay for Forkhead box O1 (FOXO1) using HepaRG (AID 2283456)
Outline: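 Readout is FOXO1 transcript level by multiplexed qRT-PCR against three housekeeping genes, curve-fitted in both directions relative to 0.5% DMSO vehicle. Human HepaRG cultures received chemicals for 48 h, up to 100 uM in half-log steps.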

[11] = read-out: growth arrest and DNA damage 45 (GADD45A), GADD45A (gene 1647); assay: LTEA_HepaRG_GADD45A: Life Technologies and Expression Analysis (LTEA) Assay for growth arrest and DNA damage 45 (GADD45A) using HepaRG (AID 2283458)
Outline: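 Differentiated HepaRG cells were exposed in duplicate for 48 h in serum-free induction medium to 8-point half-log concentrations up to 100 uM in 0.5% DMSO. GADD45A mRNA was measured by TaqMan qRT-PCR, normalized to ACTB, GAPDH and POLR2A, with bidirectional fitting versus DMSO.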

[12] = read-out: Forkhead box O3 (FOXO3), FOXO3 (gene 2309); assay: LTEA_HepaRG_FOXO3: Life Technologies and Expression Analysis (LTEA) Assay for Forkhead box O3 (FOXO3) using HepaRG (AID 2283459)
Outline: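 HepaRG, 48 h post-dose; 8 conc., half-log from 100 uM, 0.5% DMSO, duplicates; serum-free induction medium. Readout: FOXO3 mRNA, TaqMan qRT-PCR, housekeeping-normalized. Bidirectional curve fit vs DMSO baseline.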

[13] = read-out: ABC Transporter (ABCB1), ABCB1 (gene 5243); assay: LTEA_HepaRG_ABCB1: Life Technologies and Expression Analysis (LTEA) Assay for ABC Transporter (ABCB1) using HepaRG (AID 2283460)
Outline: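 Expression of ABCB1 was quantified by qRT-PCR against three housekeeping genes after human HepaRG cultures received test chemicals for 48 hours. Concentrations spanned eight half-log steps topping at 100 uM in 0.5% DMSO; gain or loss of signal was fitted relative to vehicle.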

[14] = read-out: growth arrest and DNA damage 45 (GADD45B), GADD45B (gene 4616); assay: LTEA_HepaRG_GADD45B: Life Technologies and Expression Analysis (LTEA) Assay for growth arrest and DNA damage 45 (GADD45B) using HepaRG (AID 2283461)
Outline: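 Differentiated human HepaRG cells in serum-free induction medium exposed 48 h in duplicate to eight concentrations, top 100 uM, half-log steps, 0.5% DMSO. GADD45B mRNA by TaqMan qRT-PCR, normalized to ACTB, GAPDH, POLR2A; bidirectional fit versus DMSO.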

[15] = read-out: ABC Transporter (ABCC3), ABCC3 (gene 8714); assay: LTEA_HepaRG_ABCC3: Life Technologies and Expression Analysis (LTEA) Assay for ABC Transporter (ABCC3) using HepaRG (AID 2283462)
Outline: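 Differentiated human HepaRG cells exposed 48 h in serum-free induction medium, 0.5% DMSO vehicle, 8-point half-log series to 100 uM in duplicate. ABCC3 mRNA by qRT-PCR, normalised to ACTB, GAPDH, POLR2A; bidirectional fit vs DMSO.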

[16] = read-out: ABC Transporter (ABCB11), ABCB11 (gene 8647); assay: LTEA_HepaRG_ABCB11: Life Technologies and Expression Analysis (LTEA) Assay for ABC Transporter (ABCB11) using HepaRG (AID 2283463)
Outline: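 ABCB11 transcript levels are read by Fluidigm TaqMan qRT-PCR after 48 h chemical treatment of human HepaRG cells. Concentrations span 100 uM downward in half-log steps with 0.5% DMSO; gain or loss is fitted against DMSO controls.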

[17] = read-out: ABC Transporter (ABCC2), ABCC2 (gene 1244); assay: LTEA_HepaRG_ABCC2: Life Technologies and Expression Analysis (LTEA) Assay for ABC Transporter (ABCC2) using HepaRG (AID 2283464)
Outline: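 Differentiated HepaRG cells in serum-free induction medium exposed 48 h to eight half-log concentrations up to 100 uM, 0.5% DMSO, in duplicate. ABCC2 mRNA measured by qRT-PCR (TaqMan, Fluidigm), normalized to ACTB, GAPDH and POLR2A. Fitted in both directions against DMSO.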

[18] = read-out: Broad substrate specificity ATP-binding cassette transporter ABCG2 (Homo sapiens) (UniProt Q9UNQ0); assay: LTEA_HepaRG_ABCG2: Life Technologies and Expression Analysis (LTEA) Assay for ABC Transporter (ABCG2) using HepaRG (AID 2283465)
Outline: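 Read-out is ABCG2 mRNA induction or loss quantified by qRT-PCR after 48 h chemical treatment of human HepaRG cells, normalized to three housekeeping genes. Concentrations reached 100 uM top in half-log steps; fitting was bidirectional against 0.5% DMSO.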

Measured: AC50

Chain of Broad substrate specificity ATP-binding cassette transporter ABCG2 (Homo sapiens) (Q9UNQ0 whole entry, looked up): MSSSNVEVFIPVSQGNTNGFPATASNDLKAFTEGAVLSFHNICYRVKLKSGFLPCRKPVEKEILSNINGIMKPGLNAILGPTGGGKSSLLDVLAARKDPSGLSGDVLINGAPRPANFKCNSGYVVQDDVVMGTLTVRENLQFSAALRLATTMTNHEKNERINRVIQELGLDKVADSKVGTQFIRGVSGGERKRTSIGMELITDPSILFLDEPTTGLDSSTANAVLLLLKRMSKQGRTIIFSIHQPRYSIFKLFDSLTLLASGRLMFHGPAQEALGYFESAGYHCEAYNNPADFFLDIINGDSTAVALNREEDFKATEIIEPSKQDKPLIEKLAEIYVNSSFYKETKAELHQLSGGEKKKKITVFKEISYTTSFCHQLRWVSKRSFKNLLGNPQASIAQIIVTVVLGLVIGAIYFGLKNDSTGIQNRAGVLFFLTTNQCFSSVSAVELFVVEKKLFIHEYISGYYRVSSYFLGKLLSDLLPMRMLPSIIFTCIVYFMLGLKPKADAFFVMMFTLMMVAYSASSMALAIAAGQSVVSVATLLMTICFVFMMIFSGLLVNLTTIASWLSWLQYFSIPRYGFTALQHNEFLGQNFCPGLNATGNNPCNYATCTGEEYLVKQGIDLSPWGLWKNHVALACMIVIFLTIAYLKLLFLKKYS
Chain of Fatty acid synthase (Homo sapiens) (P49327 whole entry, looked up): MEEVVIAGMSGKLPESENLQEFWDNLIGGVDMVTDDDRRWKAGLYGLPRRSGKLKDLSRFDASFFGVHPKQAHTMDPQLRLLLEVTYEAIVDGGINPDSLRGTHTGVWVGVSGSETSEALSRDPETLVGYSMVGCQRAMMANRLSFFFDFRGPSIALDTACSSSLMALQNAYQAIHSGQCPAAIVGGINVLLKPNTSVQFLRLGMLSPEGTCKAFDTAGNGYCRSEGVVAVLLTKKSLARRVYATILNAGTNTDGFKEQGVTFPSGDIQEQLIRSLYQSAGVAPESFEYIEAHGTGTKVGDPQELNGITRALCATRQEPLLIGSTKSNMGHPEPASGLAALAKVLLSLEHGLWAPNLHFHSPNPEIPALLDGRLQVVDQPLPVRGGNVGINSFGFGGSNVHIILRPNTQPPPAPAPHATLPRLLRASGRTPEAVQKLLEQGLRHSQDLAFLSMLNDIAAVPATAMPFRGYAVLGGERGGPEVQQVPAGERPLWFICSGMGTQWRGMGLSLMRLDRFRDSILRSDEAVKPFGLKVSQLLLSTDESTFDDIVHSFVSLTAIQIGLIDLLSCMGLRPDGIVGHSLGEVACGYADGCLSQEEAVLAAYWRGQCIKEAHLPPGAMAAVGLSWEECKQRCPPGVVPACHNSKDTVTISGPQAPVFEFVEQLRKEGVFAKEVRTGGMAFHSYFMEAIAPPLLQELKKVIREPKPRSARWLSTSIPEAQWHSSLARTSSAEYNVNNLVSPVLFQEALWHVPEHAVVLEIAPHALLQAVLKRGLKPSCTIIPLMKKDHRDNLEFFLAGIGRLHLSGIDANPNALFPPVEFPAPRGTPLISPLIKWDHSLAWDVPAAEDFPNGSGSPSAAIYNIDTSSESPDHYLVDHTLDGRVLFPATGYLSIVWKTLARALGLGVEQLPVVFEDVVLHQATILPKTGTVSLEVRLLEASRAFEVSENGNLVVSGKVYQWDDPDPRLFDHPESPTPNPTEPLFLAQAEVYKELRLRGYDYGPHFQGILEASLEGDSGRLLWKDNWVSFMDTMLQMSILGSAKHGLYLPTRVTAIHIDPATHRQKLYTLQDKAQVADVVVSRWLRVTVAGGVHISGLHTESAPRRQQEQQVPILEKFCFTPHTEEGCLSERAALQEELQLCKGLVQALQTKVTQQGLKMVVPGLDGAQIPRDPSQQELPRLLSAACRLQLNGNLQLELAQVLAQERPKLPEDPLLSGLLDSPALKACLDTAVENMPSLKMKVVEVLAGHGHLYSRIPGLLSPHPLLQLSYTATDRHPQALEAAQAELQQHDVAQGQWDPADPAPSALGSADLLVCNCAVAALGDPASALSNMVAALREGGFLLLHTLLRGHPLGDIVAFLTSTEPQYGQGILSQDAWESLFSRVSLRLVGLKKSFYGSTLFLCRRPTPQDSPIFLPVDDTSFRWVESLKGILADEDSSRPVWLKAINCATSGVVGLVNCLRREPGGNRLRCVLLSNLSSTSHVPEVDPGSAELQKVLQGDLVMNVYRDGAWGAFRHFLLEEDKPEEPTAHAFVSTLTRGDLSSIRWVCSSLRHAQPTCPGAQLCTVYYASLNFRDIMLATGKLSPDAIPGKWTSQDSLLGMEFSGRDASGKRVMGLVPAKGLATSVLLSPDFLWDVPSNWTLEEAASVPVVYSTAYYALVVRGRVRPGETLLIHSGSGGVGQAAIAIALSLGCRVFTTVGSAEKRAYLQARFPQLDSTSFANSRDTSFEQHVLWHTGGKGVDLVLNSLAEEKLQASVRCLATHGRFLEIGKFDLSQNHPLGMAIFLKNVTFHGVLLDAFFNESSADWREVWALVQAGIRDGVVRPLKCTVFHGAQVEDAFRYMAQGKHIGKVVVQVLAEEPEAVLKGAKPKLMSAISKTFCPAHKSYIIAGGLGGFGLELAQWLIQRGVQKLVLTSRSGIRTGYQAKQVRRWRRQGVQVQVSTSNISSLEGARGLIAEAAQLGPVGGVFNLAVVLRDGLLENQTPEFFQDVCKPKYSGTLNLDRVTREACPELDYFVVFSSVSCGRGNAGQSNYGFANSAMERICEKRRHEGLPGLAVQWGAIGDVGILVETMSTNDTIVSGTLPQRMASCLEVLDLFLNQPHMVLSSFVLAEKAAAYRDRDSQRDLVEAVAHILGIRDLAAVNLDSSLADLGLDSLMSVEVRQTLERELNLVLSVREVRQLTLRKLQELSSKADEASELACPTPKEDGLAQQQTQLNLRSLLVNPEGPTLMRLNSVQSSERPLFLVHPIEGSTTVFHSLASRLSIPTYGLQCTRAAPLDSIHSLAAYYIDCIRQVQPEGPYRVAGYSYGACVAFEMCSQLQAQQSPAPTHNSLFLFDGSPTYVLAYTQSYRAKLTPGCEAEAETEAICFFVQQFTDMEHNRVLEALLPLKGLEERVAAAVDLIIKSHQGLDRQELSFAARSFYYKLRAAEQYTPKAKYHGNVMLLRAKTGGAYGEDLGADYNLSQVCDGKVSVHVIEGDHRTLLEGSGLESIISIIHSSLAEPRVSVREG

c1ccc(N=Nc2ccccc2)cc1
inactive: [1] | [2] | [3] | [4] | [5] | [6] | [7] | [9] | [10] | [11] | [12] | [13] | [14] | [15] | [16] | [17] | [18]
active: [8] 36.6 µM

O=C1CCCO1
active: [1] 50 µM | [11] 50 µM | [13] 9.92 µM
inactive: [2] | [3] | [4] | [5] | [6] | [7] | [8] | [9] | [10] | [12] | [14] | [15] | [17] | [18]
